Here are results for ten compounds from PubChem BioAssay (NCATS).

Assay [1] is described as follows: Cytometric Cell-Based qHTS for Inhibitors of the mTORC1 Signaling Pathway in MEF (Tsc2-/-, p53-/-) Cells (AID 2660).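 Note: percent of cells above a phospho-rpS6 to PI ratio cutoff in each well; series mostly up to about 38 µM.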 Summed up:
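Tsc2-/-, p53-/- MEFs (empty vector) exposed to compound 24 h at 37 C, fixed, stained with Alexa-488 anti-phospho-rpS6 Ser235/236 and propidium iodide. Acumen laser scanning; phospho-S6/PI ratio thresholded against 7.5 nM rapamycin, reported as % positive cells.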

The nature of assay [2]: High Content Imaging Cell-Based qHTS for Inhibitors of the mTORC1 Signaling Pathway in MEF (Tsc2-/-, p53-/-) Cells (AID 2666). A digest of the protocol: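 Phospho-rpS6 (Ser235/236) immunofluorescence, normalized and scored as % positive cells using rapamycin and DMSO controls, was read in empty-vector Tsc2-/-, p53-/- MEFs after 24 h compound exposure at 37 C; propidium iodide counted cells.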
(In qHTS, concentration-response curves come from the screen itself.)

A short description of assay [3]: High Content Imaging Cell-Based qHTS for Inhibitors of the mTORC1 Signaling Pathway in MEF Cells (AID 2667). Note: potency is the fitted concentration of half-maximal effect. Summed up:
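WT MEFs (Tsc2-/-, p53-/- re-expressing Tsc2), in DMEM + 10% FBS, were treated with compound for 24 h at 37 C. Cells were then fixed and stained for phospho-rpS6 Ser235/236 with propidium iodide as cell count. Values are % positive cells, with thresholds set against rapamycin-treated cells.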

Assay [4] is described as follows: Cytometry Cell-Based qHTS for Inhibitors of the mTORC1 Signaling Pathway in MEF cells (AID 2668).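 Note: Tsc2-/- p53-/- mouse embryonic fibroblasts stably re-expressing wild-type Tsc2; percent cells positive for phospho-rpS6 Ser235/236 relative to propidium iodide stain; series mostly up to about 38 µM.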 Summed up: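 Pathway inhibition in WT Tsc2-rescued Tsc2-/-, p53-/- MEFs is measured as the Alexa-488 phospho-rpS6 to propidium iodide intensity ratio after 24 hrs of compound at 37 degree Celsius. PI-stained cell number gives viability.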
Assay [5] has as its target Ubiquitin carboxyl-terminal hydrolase 2 (Homo sapiens) (UniProt O75604). Put plainly: qHTS Validation Assay for Inhibitors of Ubiquitin-specific Protease USP2a Using CHOP2 as the Reporter (AID 463106). Summed up: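 USP2 core (10 nM final) was preincubated with compound 30 min at RT in pH 8.0 Tris/CaCl2/beta-ME/CHAPS buffer. Ub-CHOP2 and reporter substrate (25 nM final each) were then added, with fluorescence (Ex 485/Em 531) read after 60 min. Data were normalized to NEM full inhibition and fitted to concentration-response curves.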

The target of assay [6] is DNA polymerase III PolC-type (Bacillus subtilis (strain 168)) (UniProt P13267). In words: qHTS Validation Assay for the Inhibitors of DNA Replication in Gram-Positive Bacteria (AID 485295).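 Note: reconstituted holoenzyme with PolC plus beta clamp SSB and primase; PicoGreen fluorescence of double-stranded DNA made on primed circular M13 template; series mostly up to about 57 µM.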 Summed up:
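Primed replication of single-stranded M13Gori by a four-protein B. subtilis holoenzyme is measured at room temperature. Double-stranded product is quantified by PicoGreen fluorescence after an EDTA stop; inhibition is scaled between DMSO and EDTA controls.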

Assay [7] in a line: qHTS Validation Assay to Find Inhibitors of Chronic Active B-Cell Receptor Signaling (AID 485345; active = well fitted curve in the direction sought with a large enough effect in the main read-out, with a control signal flat, not every such curve was filed as active). Summed up:
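TMD8 ABC-DLBCL cells stably carrying doxycycline-inducible IkappaBalpha–green luciferase fusion plus unfused red luciferase; compounds 46 uM to 3 nM, 4 h at 37C with doxycycline. Corrected green/red luminescence ratio normalized to 10 uM MG-132 and basal cell wells; curves fitted.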

In assay [8] the target is Beta-2 adrenergic receptor (Homo sapiens) (UniProt P07550). In words: qHTS validation assay of beta-arrestin-biased ligands of beta2-adrenergic receptor (AID 485366). Summed up: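 Tango cells expressing recombinant beta2-AR and beta-arrestin with tTA-driven luciferase, in DMEM with 1% FBS. Compounds were titrated up to 46 microM for 18 hr at 37 degrees C. Luminescence was read 15 min after substrate; curves were fitted and class-assigned.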

The target of assay [9] is Thioredoxin reductase 1, cytoplasmic (Rattus norvegicus) (UniProt O89049). Put plainly: qHTS Assay for Substrates of Mammalian Selenoprotein Thioredoxin Reductase 1 (TrxR1) (AID 488772).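 Note: NADPH fluorescence in the first read after selenite addition and not the 8 min delta; series mostly up to about 57 µM; a drop in NADPH fluorescence below the no-compound background marks a TrxR1 substrate.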 A digest of the protocol: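 Quantitative HTS in Tris-HCl buffer at pH 7.5 with EDTA and Tween-20, using rat TrxR1, 400 uM NADPH and 400 uM selenite (final). A fall in initial NADPH fluorescence relative to background marked substrate behaviour.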
Chain of Thioredoxin reductase 1, cytoplasmic (Rattus norvegicus) (O89049 whole entry, looked up): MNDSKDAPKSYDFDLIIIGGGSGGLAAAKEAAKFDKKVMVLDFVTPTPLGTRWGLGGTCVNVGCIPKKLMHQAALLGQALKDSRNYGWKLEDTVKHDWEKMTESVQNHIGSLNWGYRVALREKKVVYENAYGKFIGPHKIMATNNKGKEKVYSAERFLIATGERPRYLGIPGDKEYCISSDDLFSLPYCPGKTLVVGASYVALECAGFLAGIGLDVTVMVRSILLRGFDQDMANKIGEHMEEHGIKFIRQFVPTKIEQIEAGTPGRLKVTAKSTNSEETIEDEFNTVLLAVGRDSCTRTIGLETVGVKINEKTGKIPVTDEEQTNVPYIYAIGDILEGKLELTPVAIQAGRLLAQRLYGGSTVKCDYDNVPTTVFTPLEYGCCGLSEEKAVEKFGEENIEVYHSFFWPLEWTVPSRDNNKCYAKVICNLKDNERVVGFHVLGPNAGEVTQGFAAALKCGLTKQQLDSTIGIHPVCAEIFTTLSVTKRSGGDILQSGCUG

Assay [10] shares this target. Put plainly: qHTS Assay for Inhibitors of Mammalian Selenoprotein Thioredoxin Reductase 1 (TrxR1) (AID 488773). Note: nearly all actives have a fitted effect of over 40% in size. Note: potency is the fitted concentration of half-maximal effect. As to conditions: Potency: inhibition. Summed up:
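Steps: enzyme (90 nM) plus NADPH (400 uM final), 5 min at ~22 deg C; compound added, 15 min; selenite (400 uM final) added; fluorescence followed for 8 min. Concentration-response curves derived from the normalized delta values.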

In assay [11] the target is Flap endonuclease 1 (Homo sapiens) (UniProt P39748). Put plainly: qHTS Validation Assay for the Inhibitors of Human Flap endonuclease 1 (FEN1) (AID 488816). Summed up: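 Human FEN1 (10 nM) preincubated 15 min at room temperature with compounds, then flap DNA substrate added at 50 nM final. Fluorescence read at 0 and 15 min; concentration-response fitted with four-parameter Hill equation.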
Chain of Flap endonuclease 1 (Homo sapiens) (P39748 whole entry, looked up): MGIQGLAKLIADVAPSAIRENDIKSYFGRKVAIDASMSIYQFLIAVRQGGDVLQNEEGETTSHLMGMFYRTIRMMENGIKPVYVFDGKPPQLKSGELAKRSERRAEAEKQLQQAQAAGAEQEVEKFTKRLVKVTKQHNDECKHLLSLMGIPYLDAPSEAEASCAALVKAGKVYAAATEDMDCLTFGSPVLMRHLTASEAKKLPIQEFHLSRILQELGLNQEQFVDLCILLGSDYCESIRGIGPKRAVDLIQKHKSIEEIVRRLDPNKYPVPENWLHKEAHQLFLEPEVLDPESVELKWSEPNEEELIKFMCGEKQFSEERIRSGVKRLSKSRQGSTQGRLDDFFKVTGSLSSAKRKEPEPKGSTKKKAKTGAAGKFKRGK

In assay [12] the target is M-phase phosphoprotein 8 (Homo sapiens) (UniProt Q99549). Put plainly: qHTS Validation Assay for Inhibitors for MPP8 Chromodomain Interactions with Methylated Histone Tails (AID 488949).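 Note: AlphaScreen signal from MPP8 chromodomain bound to biotinylated H3K9me3 peptide; top concentration of the series differs between compounds; nearly all actives have a fitted effect of over 55% in size.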 A digest of the protocol: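 Disruption of the preformed MPP8–trimethyl-H3K9 peptide complex (both 50 nM, 30 min, RT) is measured after 30 min compound exposure, using AlphaScreen proximity beads; aurintricarboxylic acid titration serves as plate control.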
Chain of M-phase phosphoprotein 8 (Homo sapiens) (Q99549 whole entry, looked up): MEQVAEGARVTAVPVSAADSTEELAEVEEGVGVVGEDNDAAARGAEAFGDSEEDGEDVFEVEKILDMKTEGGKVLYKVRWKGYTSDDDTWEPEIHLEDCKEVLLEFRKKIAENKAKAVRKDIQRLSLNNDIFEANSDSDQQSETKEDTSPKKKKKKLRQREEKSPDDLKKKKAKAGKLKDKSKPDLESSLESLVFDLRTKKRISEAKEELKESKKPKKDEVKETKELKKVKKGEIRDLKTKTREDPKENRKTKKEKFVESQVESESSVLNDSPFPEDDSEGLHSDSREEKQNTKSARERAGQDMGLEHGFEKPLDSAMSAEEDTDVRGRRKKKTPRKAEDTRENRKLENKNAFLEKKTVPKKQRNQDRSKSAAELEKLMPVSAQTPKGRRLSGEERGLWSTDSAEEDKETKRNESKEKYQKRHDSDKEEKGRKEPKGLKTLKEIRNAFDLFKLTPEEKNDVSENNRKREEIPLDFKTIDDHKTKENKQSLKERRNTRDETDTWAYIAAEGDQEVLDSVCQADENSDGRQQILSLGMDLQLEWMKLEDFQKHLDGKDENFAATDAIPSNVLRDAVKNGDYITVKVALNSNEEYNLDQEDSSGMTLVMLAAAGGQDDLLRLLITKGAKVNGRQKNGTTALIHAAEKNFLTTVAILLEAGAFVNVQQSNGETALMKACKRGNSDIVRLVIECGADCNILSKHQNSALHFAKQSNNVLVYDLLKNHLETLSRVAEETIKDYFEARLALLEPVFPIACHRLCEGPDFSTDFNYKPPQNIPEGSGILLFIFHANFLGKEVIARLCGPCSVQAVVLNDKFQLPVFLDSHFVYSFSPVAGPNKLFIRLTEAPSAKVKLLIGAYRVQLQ

Assay [13] addresses Chromobox protein homolog 1 (Homo sapiens) (UniProt P83916). Put plainly: qHTS Validation Assay for Inhibitors of HP1-beta Chromodomain Interactions with Methylated Histone Tails (AID 488953). Note: nearly all actives have a fitted effect of over 50% in size. Note: potency is the fitted concentration of half-maximal effect. Summed up:
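50 nM HP1-beta + 50 nM biotin-H3(1-18)K9me3, PBS pH 7.4, 0.01% Tween-20, 30 min RT; compound added, 30 min RT; AlphaScreen beads 10 ug/mL final, 30 min dark; luminescence read.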

Assay [14] has as its target ATP-dependent 6-phosphofructokinase (Trypanosoma brucei brucei) (UniProt O15648). Put plainly: qHTS Validation Assay to Find Inhibitors of T. brucei phosphofructokinase (AID 485368). A digest of the protocol:
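Activity was read as ADP production by luminescence (ADP-Glo) after 45 min at room temperature. The enzyme was 1.25nM PFK in 0.1M TEA pH 8.0 with 0.5 mM F6P, 0.1mM ATP and 5 mM MgCl2. Compounds were titrated up to 57 uM and % activity normalized to no-enzyme and full-enzyme controls.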

Assay [15] has as its target Tumor susceptibility gene 101 protein (Homo sapiens) (UniProt Q99816). Put plainly: qHTS Validation Assay for Iinhibitors of HIV-1 Budding by Blocking the Interaction of PTAP/TSG101 (AID 485342; calls by dose curve). Summed up:
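Fluorescence anisotropy measured PTAP-Tsg101 interaction. Final concentrations were 10 uM protein domain and 50 nM labeled peptide, equilibrated 20 min at room temperature.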

A short description of assay [16]: Quantitative high throughput screen for delayed death inhibitors of the malarial parasite plastid, 96 hour incubation (AID 488745).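 Note: luciferase-expressing P. falciparum in erythrocytes at 2% hematocrit and 0.1% parasitemia; series mostly up to about 29 µM; nearly all actives have a fitted effect of over 70% in size.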 A digest of the protocol:
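Infected erythrocytes were added to compound in Albumax-supplemented RPMI 1640 at 0.1% parasitemia and 2% hematocrit (final), incubated 96 h at 37 C under 5% CO2, then luciferase reagent was added and luminescence measured.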

The nature of assay [17]: Quantitative high throughput screen for delayed death inhibitors of the malarial parasite plastid, 48 hour incubation (AID 488752). Note: nearly all actives have a fitted effect of over 65% in size. A digest of the protocol:
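Readout is firefly luciferase luminescence from a reporter integrated into the parasite genome, with lower signal taken as inhibited growth. Infected red cells (0.1% parasitemia, 2% hematocrit final) are cultured with compound for one 48 h cycle at 37 C.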

Assay [18] can be described thus: Validation screen for small molecules that induce DNA re-replication in MCF 10A normal breast cells (AID 463097). Note: nearly all actives have a fitted effect of over 60% in size. A digest of the protocol:
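DNA re-replication was detected as a rise in nuclei with elevated Hoechst fluorescence after a 48 hr compound exposure of MCF 10A cells at 37 C.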

Each structure is given as a SMILES string. Records with an inconclusive call do not appear. Active and inactive are the calls of the source. Unless noted, calls come from the whole dose curve; as a rule, active = well fitted curve in the direction sought with a large enough effect; inconclusive = small, poorly fitted or top-dose-only effect, or another doubt; inactive = no such curve, though single readings can be large; an effect the other way counts as inactive or inconclusive.

Chain of Tumor susceptibility gene 101 protein (Homo sapiens) (Q99816 whole entry, looked up, the tested form may be a part): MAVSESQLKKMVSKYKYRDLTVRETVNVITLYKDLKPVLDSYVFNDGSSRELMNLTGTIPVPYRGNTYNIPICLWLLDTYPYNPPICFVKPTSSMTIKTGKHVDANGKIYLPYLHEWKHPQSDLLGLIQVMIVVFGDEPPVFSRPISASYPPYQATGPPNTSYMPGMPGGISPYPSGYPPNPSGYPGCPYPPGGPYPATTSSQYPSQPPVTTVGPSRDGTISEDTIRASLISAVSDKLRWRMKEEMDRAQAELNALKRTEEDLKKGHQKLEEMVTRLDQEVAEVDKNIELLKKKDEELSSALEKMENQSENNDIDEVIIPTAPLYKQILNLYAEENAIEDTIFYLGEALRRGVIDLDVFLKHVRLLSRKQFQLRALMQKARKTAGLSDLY
Chain of Ubiquitin carboxyl-terminal hydrolase 2 (Homo sapiens) (O75604 whole entry, looked up): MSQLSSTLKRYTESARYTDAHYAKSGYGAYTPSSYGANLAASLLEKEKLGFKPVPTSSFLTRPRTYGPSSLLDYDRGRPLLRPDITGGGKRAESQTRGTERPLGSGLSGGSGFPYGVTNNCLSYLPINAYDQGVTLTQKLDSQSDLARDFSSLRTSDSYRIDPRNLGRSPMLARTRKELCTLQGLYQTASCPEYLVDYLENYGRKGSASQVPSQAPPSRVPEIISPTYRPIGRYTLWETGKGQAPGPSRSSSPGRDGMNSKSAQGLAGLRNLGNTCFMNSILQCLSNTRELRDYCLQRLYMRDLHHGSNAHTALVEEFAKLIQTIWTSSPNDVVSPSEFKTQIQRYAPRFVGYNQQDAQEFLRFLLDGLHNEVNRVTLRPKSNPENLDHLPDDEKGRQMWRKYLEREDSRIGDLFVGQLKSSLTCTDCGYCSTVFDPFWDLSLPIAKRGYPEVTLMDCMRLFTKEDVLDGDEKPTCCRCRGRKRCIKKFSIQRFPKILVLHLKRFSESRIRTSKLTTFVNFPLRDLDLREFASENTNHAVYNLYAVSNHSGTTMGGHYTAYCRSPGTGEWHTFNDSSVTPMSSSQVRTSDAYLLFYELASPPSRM
Chain of ATP-dependent 6-phosphofructokinase (Trypanosoma brucei brucei) (O15648 whole entry, looked up): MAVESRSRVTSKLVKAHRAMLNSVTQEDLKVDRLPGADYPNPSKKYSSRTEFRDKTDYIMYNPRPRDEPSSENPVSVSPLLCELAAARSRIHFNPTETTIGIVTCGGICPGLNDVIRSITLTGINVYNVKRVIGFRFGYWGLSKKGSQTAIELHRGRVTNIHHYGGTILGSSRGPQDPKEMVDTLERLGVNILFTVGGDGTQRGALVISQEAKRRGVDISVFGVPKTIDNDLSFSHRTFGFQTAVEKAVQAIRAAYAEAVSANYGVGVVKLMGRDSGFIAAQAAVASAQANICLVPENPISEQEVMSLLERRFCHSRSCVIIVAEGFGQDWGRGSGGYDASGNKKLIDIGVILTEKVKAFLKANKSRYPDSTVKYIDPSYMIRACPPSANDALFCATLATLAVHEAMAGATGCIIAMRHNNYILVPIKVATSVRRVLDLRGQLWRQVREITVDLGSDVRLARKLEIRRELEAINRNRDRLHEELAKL
Chain of DNA polymerase III PolC-type (Bacillus subtilis (strain 168)) (P13267 whole entry, looked up): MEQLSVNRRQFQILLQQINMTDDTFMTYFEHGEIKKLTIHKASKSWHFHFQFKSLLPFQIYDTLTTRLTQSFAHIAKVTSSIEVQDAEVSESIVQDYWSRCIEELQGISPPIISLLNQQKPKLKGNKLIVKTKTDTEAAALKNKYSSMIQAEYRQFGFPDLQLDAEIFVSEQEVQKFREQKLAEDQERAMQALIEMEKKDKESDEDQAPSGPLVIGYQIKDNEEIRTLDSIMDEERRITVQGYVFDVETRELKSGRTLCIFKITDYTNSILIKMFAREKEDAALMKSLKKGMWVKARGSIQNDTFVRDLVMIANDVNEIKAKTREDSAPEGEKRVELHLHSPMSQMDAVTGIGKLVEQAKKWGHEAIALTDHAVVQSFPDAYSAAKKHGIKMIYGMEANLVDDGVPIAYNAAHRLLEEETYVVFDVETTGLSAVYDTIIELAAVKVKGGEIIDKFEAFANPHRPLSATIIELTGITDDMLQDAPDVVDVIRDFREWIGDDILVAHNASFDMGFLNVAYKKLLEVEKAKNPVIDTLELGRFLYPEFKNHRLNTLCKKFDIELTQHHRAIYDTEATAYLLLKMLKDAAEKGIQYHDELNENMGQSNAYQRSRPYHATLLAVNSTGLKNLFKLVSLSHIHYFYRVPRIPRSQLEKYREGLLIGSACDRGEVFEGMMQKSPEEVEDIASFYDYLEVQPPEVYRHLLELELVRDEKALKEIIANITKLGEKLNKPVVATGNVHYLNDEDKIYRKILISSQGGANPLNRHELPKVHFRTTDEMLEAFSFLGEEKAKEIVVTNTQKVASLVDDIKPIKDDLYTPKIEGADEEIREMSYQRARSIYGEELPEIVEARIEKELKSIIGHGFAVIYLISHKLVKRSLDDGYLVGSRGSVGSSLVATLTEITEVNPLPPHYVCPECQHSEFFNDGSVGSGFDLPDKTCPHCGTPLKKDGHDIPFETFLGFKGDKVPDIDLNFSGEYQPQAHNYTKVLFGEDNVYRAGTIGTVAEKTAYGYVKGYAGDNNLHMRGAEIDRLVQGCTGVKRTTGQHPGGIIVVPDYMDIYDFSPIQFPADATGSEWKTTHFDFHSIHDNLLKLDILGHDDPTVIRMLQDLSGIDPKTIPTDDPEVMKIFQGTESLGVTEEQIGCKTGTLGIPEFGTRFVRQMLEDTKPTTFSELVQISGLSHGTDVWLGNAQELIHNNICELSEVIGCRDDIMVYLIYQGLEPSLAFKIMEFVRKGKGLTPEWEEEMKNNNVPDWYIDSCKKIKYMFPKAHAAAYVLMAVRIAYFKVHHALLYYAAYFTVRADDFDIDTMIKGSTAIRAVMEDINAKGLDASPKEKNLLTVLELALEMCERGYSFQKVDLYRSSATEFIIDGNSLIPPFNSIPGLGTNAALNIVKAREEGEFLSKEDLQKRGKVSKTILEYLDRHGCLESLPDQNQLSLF
Chain of Chromobox protein homolog 1 (Homo sapiens) (P83916 whole entry, looked up): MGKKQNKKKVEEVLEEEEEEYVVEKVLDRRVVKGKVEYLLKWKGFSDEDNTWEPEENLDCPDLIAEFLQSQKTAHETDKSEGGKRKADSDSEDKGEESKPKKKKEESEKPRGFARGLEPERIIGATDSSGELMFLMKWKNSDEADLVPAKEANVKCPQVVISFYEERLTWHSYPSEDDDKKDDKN

As to `CCc1c(C(=O)NCCc2ccc(N3CCCCC3)cc2)[nH]c2ccc(Cl)cc12`, the compound was classed as inactive in assay [1], in [7] and in [8]. Also, the Potency result in [2], in assay [3], in assay [4], in assay [5], in assay [6] and in assay [9] was “inactive” throughout. For the same compound, the Potency result in assay [10], in assay [11] and in assay [12] was “inactive” throughout. In assay [13], the Potency was 20 µM (active).
Turning to `C=CC(=O)c1ccc(CCCCCC)cc1`, the call in assay [1] and in assay [8] was inactive. Besides, the Potency result in assay [2], in [3], in assay [4], in assay [5], in [6] and in assay [9] was “inactive” in each case. The Potency result in assay [11] and in assay [12] was “inactive” each time.
Regarding `C[N+](C)(C)CCOP(=O)(O)OP(=O)([O-])OC[C@H]1O[C@@H](n2ccc(N)nc2=O)[C@H](O)[C@@H]1O`, the compound was called inactive in [1], in assay [7] and in [8]. The Potency entry in [2], in assay [3], in assay [4], in assay [5], in assay [6] and in assay [14] was “inactive” each time. Further, the Potency result in assay [9], in assay [10], in assay [11], in assay [12] and in assay [13] was “inactive” in each case.
With `CCCC1(C)C(C#N)(C#N)C1(C#N)C#N`, the Potency result in [2], in [5], in [6], in assay [14], in [9] and in assay [11] was “inactive” throughout. Further, the Potency result in assay [12] and in assay [13] was “inactive” throughout. For the same compound, the Potency in assay [3] was 2.33 µM (active); in assay [10], 10.6 µM (active). Moreover, the compound was called inactive in assay [15] and in [8].
In the case of `COC1=C(OC)C(=O)c2ccccc2C1=O`, the Potency result in assay [2], in assay [5], in [6], in assay [16], in assay [17] and in assay [9] was “inactive” each time. Also, the Potency entry in [10], in assay [11], in assay [12] and in [13] was “inactive” each time. Besides, the result in assay [15], in assay [7] and in [8] was inactive.
Regarding `CC(C)(C)NCC(O)COc1nsnc1N1CCOCC1` (stereo not given), the Potency result in assay [18], in assay [17] and in assay [12] was “inactive” each time.
Consider `Oc1ccccc1O`, for which the Potency result in [2], in [5], in assay [6], in [16] and in assay [9] was “inactive” in each case. In addition, the compound was called inactive in [15] and in assay [8].
Consider `Cn1ncc(S(=O)(=O)Cc2ccccc2)c(Br)c1=O`, for which the Potency entry in [2], in assay [5], in [6], in assay [9], in assay [11] and in [12] was “inactive” in each case. For the same compound, the call in assay [8] was inactive.
As to `CN(C)c1nc2c(Br)c(Br)c(Br)c(Br)c2[nH]1`, the call in assay [1], in assay [15] and in assay [8] was inactive. For the same compound, the Potency result in assay [2], in [5], in assay [6], in [14], in [17] and in [9] was “inactive” each time. In addition, the Potency entry in assay [11], in assay [12] and in assay [13] was “inactive” each time.
Regarding `COc1cc2nc(N3CCN(C(=O)OCc4ccccc4)C(C(=O)NC(C)(C)C)C3)nc(N)c2cc1OC` (stereo not given), the compound was classed as inactive in assay [1] and in [8]. Moreover, the Potency result in [2], in [5], in [6], in assay [9], in assay [10] and in [12] was “inactive” in each case. Moreover, in assay [13], the Potency result is “inactive”.
